# PolyA inhibitor: blocks polyadenylation in yeast reporter cells; S. cerevisiae SKY197-pL101 polyadenylation reporter, beta-gal luminescence; efflux-impaired pdr1/pdr3 knockout yeast; score 100 = 6 SD above DMSO; activity score, % at 12 µM; 0.02% of 300,000 active;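 active means lowest replicate activity score at least 50, where 100 means six control SD above control mean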;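 further: yeast exposed to compound for 9 h at 30 °C; higher score means more reporter readthrough which indicates perturbed polyadenylation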
# ALR H2O2 inh: inhibitors of human sulfhydryl oxidase ALR; purified ALR, DTT oxidation, H2O2 HRP-luminol luminescence; inhibition, % (concentration not given with the values); 3.8% of 290,000 active;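 active means mean replicate inhibition above about 79%, with every replicate also reaching it, limit read from the data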
# IDE inh: inhibitors of human insulin-degrading enzyme in cells | inhibition, % at 5.59 µM | 0.41% of 320,000 active | AID 434962 | HEK cells, FAbetaB cleavage, fluorescence polarization;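 active means percent inhibition above the average of all tested compounds plus 3 SD, set per screening campaign, cut at about 16% in these data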;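 further: IDE supplied by intact live HEK cells; FP after avidin binding of uncleaved biotin substrate so inhibition keeps polarization high; 0% = DMSO wells and 100% = 60 µM reference IDE inhibitor Ii1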
# Target sequence (P14735 whole entry, looked up): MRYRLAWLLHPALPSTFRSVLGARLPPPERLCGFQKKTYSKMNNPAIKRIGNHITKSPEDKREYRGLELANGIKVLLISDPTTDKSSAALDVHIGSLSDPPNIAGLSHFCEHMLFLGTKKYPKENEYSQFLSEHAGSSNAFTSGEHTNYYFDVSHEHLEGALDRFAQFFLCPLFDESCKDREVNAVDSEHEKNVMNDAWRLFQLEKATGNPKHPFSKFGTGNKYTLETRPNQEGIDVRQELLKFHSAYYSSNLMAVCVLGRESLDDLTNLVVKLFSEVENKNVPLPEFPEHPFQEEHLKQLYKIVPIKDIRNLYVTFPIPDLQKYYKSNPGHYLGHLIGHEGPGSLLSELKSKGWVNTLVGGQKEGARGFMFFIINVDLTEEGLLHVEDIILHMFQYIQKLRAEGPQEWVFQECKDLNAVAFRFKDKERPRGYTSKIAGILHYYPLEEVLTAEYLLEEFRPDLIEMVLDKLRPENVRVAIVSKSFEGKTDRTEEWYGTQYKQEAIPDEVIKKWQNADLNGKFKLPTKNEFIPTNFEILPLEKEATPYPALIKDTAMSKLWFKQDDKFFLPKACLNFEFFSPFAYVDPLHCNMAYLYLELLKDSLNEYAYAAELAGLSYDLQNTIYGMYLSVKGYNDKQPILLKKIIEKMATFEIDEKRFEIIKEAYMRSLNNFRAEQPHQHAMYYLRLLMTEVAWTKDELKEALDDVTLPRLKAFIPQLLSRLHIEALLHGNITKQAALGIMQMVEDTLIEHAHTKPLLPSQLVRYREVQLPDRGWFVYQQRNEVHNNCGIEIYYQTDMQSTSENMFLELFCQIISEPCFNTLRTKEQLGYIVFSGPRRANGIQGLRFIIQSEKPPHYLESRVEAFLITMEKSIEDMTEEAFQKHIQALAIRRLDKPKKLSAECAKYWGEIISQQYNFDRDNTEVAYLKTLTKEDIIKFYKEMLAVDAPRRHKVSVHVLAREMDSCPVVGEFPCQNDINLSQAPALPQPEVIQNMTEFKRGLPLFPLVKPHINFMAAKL
# CaV13 FRET inh: Disruptors of the CACNA1D IQ motif to Ca2+-dependent inactivation inhibitor domain association, primary screening, Förster resonance energy transfer in intact living … | HEK cells, CFP/YFP FRET ICDI-IQ, plate reader, 10 min; percent FRET-ratio fall versus neutral wells | inhibition, % at 12.3 µM | 0.098% of 340,000 active | AID 743397;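 active means mean replicate inhibition of at least 30% and at least 1% of replicates passing that level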;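 further: 0% = median of the neutral control wells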
# IDE cell activ: boosts human insulin-degrading enzyme activity in HEK cells; 0.073% of 340,000 active; activation, % at 5.96 µM; FAbeta-B cleavage, fluorescence polarization; 0% vehicle, 100% cell-free pure enzyme wells; P14735;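 active means activation above the mean of all tested compounds plus 3 SD, set per screening campaign, cut at about 17% in these data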
# M18AAP inhibitor: PfM18AAP enzyme inhibition. recombinant PfM18AAP, H-Glu-NHMec fluorogenic cleavage. inhibition, % at 7.35 µM. 1.2% of 290,000 active;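 active means inhibition above the campaign mean inhibition over all tested compounds plus 3 SD, cut at about 28% in these data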;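 further: 0% = plate median of test compound wells and 100% = 2 mM ZnCl2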
# * marks the source's active call; other numbers are inactive results; · = not tested or not shown. Only some compounds are listed: those with a hit (about 4.1% of all), similar ones and a draw of the others.
SMILES,PolyA inhibitor,ALR H2O2 inh,IDE inh,CaV13 FRET inh,IDE cell activ,M18AAP inhibitor
O=C(COc1ccccc1Cl)N1CCCC(N2CCN(c3ccc(F)cc3)CC2)C1 (stereo unspecified),9,10,-1,-5,3,-4
N#C/C(N)=C(/N)C#N,·,98*,2,·,5,·
CCC(C)N1C(=O)/C(=C/c2ccc3c(c2)CCN3CCCCl)C(=O)NC1=S (stereo unspecified),-1,98*,-2,-6,-1,1
CCOP(=O)(C#Cc1ccccc1)C(O)c1ccc(Br)cc1 (stereo unspecified),11,-3,-3,-4,-2,-1
Cc1ccc(O)c(CN2CCC3CCC(C3)C2)c1 (stereo unspecified),·,·,·,-6,5,·
COc1cc2c(cc1OC)CC[N+](C)=C2,13,-23,13,·,3,3
O=C(Nc1cccc2ccccc12)c1nn(C23CC4CC(CC(C4)C2)C3)cc1Br,-6,·,1,-6,-1,-12
COC(=O)CSC1=NP(=S)(SCC(=O)OC)N2CCCC2=C1C#N (stereo unspecified),7,98*,-2,·,4,11
O=c1[nH]c(=S)[nH]c(O)c1N=Nc1ccc(S(=O)(=O)N2CCOCC2)cc1,-11,95*,-1,-18,2,12
CN1CCc2cc(O)cc3c2[C@H]1Cc1ccc(O)c(O)c1-3,8,99*,9,-4,-5,·
CCN1CCN(c2ccc(N)cc2C)CC1,4,99*,2,-2,3,-5
O=C(O)Cn1cc(/C=C2\C(=O)NC(=O)N(Cc3ccco3)C2=O)c2ccccc21,21,98*,8,-10,-6,16
CC(C)(C)c1cc(C=C(C#N)C#N)cc(C(C)(C)C)c1O,·,17,3,-5,2,·
Cc1cc(OCC(=O)N2C[C@H]3C[C@@H](C2)c2cccc(=O)n2C3)c2c(C)c(C)c(=O)oc2c1,4,-6,-6,·,-1,-2
O=c1oc2ccccc2c(O)c1[C@H]1c2ccc(O)cc2Oc2c1c(=O)oc1ccccc21,-17,98*,-1,-6,-2,4
CN1CCCN(C(=O)COc2cccc(C(F)(F)F)c2)CC1,21,-2,0,-7,2,3
COc1ccc(-n2c(O)c(/C=C3\C=Nc4ccc(Br)cc43)c(=O)[nH]c2=O)cc1,-20,3,7,-17,-7,27
NS(=O)(=O)c1ccc(-c2ccc(C=C3C(=O)NC(=O)NC3=O)o2)cc1,2,98*,4,-6,1,15
CCN1CCN(c2ccc(N)cc2)CC1,14,94*,-1,-18,4,5
CCc1ccc(N2C(=O)NC(=O)/C(=C\C=C\c3ccco3)C2=O)cc1,-1,98*,5,-4,-26,26
O=c1[nH]c(=S)n(CCC2=CCCCC2)c(O)c1/C=N/N1CCOCC1,-9,4,3,-20,·,3
CN1C(=O)C(Cc2cccc3ccccc23)C(=O)N(C)C1=O,-9,23,-3,·,2,0
CCOc1ccc(N2C(=O)/C(=C/c3ccco3)C(=O)NC2=S)cc1,-2,98*,2,·,2,1
CN(C)c1ccc(P(=S)(N(C)C)N(C)C)cc1,-16,99*,-3,-9,8,1
CC(NC1CCCCC1)C(O)C12CC3CC(CC(C3)C1)C2 (stereo unspecified),6,0,-2,-5,-4,3
SMILES,PolyA inhibitor,ALR H2O2 inh,IDE inh,CaV13 FRET inh,IDE cell activ,M18AAP inhibitor
C[n+]1c(-c2ccccc2)c2cc(N)ccc2c2ccc(N)cc21,1,99*,4,-10,8,34*
Cc1cc(/C=C2\C(=O)NC(=O)N(c3ccccc3F)C2=O)c(C)n1-c1cc(C(=O)O)cc(C(=O)O)c1,5,9,-1,-19,-5,30*
COc1cccc(C2(O)CCN(CC(=O)Nc3nc(C)cs3)CC2)c1,24,-3,3,-17,4,3
N#Cc1c(/N=C/C2C(=O)NC(=S)NC2=O)sc2c1CCCC2,3,93*,6,-5,-2,21
CN1/C(=C\C=C2C(=O)NC(=S)NC2=O)C(C)(C)c2ccccc21,-29,·,·,-5,-204,6
COc1ccc(-c2cc(=Nc3cccc(C(=O)O)c3)c3cc(C)ccc3o2)cc1,-6,96*,3,-2,-7,9
CC12C=CC(=O)CC1CCC1C2CCC2(C)C(O)C(O)CC12 (stereo unspecified),·,·,·,-6,4,·
Cc1ccc(Sc2ccc(C=C3C(=O)N(C)C(=O)N(C)C3=O)o2)cc1,4,97*,0,9,-14,-3
O=C(Cn1ncn2c(cc3cc(F)ccc32)c1=O)N1CCC2(CC1)OCCO2,0,-3,-1,-14,5,6
Oc1cc2c(cc1CN1CCN(c3ccccc3)CC1)CCC2,10,·,-2,-5,6,3
c1ccc(CCN2CCC(N3CCN(c4ccccc4)CC3)CC2)cc1,-5,99*,7,-3,1,3
CC1=NN(c2ccccc2)C(=O)C1/C=C1/C(=O)NC(=O)N(c2cc(C)cc(C)c2)C1=O (stereo unspecified),14,87*,8,-4,1,5
O=C(NCC(c1cccnc1)N1CCN(c2ccccc2F)CC1)Oc1ccccc1 (stereo unspecified),-11,-4,0,-7,1,3
N#Cc1ccc(N2CCNCC2)c(F)c1,-10,-15,3,-7,4,-2
O=C1C2CCN(CC2)[C@@H]1Cc1ccc2ccccc2c1O,-6,81*,2,-8,0,-2
CCOP(=O)(OCC)C(O)c1ccc(OC)c(OC)c1 (stereo unspecified),-13,99*,11,-1,1,-5
CC1CN=C(Nc2ccccc2)S1 (stereo unspecified),8,-2,-4,-13,1,-12
CC(N)Cc1c[nH]c2c1ccc1ccccc12 (stereo unspecified),2,-12,3,-4,1,30*
COCCNC(=O)Cn1cc(C=C2C(=O)NC(=O)NC2=O)c2ccccc21,4,11,-1,-5,-2,31*
COc1cc2c3c(c1OC)Oc1ccc(cc1)C[C@H]1c4c(cc(OC)c(OC)c4Oc4ccc(cc4)C[C@@H]3N(C)CC2)CCN1C,·,·,4,-4,5,·
COc1ccc(CN2C(=O)NC(=O)/C(=C/c3cc(OC)c(OC)c(OC)c3)C2=O)cc1,-9,4,2,-6,-1,0
Cc1cc(/C=C2/C(=O)NC(=O)N(Cc3ccco3)C2=O)c(C)n1-c1ccccc1O,3,81*,6,-4,2,16
CCC(N)Cc1c[nH]c2ccccc12 (stereo unspecified),-7,·,·,-21,2,-1
COc1ccc2c(c1)c(C(=O)C(C)N1CCCCC1)c(C)n2C (stereo unspecified),-6,1,1,-2,-1,-3

# Source: PubChem
